In all, about 320,000 compounds went through this assay and about 2,100 (0.66%) were called active. About 53% were inconclusive and are not listed. The call rests on the fitted dose curve; in most records, active means well fitted inhibition curve with a large enough effect in the signal ratio, with a control signal flat (not every such curve was filed as active); inconclusive means small, poorly fitted or top-dose-only effect, or effect the other way, or a change in a side signal; inactive means flat fitted curve, though single readings scatter; the % refers to the signal ratio. What follows is part of a selection rich in actives, with near analogues and random picks from the rest.
Potency means the concentration at half of the fitted maximal effect.

A short description of the experiment: qHTS Assay for Lipid Storage Modulators in Drosophila S3 Cells.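 On cell number change: cells counted by Cell Tracker Red CMTPX staining in the red channel.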 On lipid storage change, negative = inhibition: on the % scale 0 is the no-effect control and ±100 the full control effect. The settings on record: BODIPY lipid droplet fluorescence, 18-24 h, cells fed with added oleic acid; cell number change: measured here: cell count max response; series mostly up to 46.1 µM; lipid storage change, negative = inhibition: at the top concentration. The method in brief:
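Drosophila S3 cells got compounds at several concentrations plus oleic acid (400 uM solution). Laser-scanning cytometry with 488 nm excitation read lipid droplets at 500-530 nm and cells at 575-640 nm. Percent activity was relative to 20 uM Triacsin C.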
In general terms: qHTS replaces the single test concentration by a dilution series.
In the case of `COc1ccc(-c2csc3ncnc(N4CCN(S(=O)(=O)c5ccccc5C#N)CC4)c23)cc1`, the Potency is 7.31 µM (active) and the cell number change was -21.2%.

For `Cc1cccc(N2CC(C(=O)Nc3ccccc3N3CCCC3)CC2=O)c1C` (configuration not stated), the compound was classed as inactive.

For `C=CCOc1ccc(-c2nc3c(c(=O)[nH]c(=O)n3CCCC)n2C)cc1Br`, the “lipid storage change, negative = inhibition” value was -0.288% (inactive) and the cell number change is 12.1%.

With `COc1ccccc1NC(=O)c1ccc(-c2ccccc2[N+](=O)[O-])o1`, the “lipid storage change, negative = inhibition” value is -1.69% (inactive).

As to `CC12CN3CC(C)(CN(C1)C3c1ccc(Cl)cc1)C2` (configuration not stated), the “lipid storage change, negative = inhibition” value is -3.46% (inactive) and the cell number change was -7.54%.

Take `COc1ccc(C(C(=O)NC2CCCC2)N(C(=O)c2snc(C(N)=O)c2N)c2cc(C)ccc2OC)cc1OC` (configuration not stated): the “lipid storage change, negative = inhibition” value was -18.1% (inactive) and the cell number change is -1.28%.

`O=C(NCC(=O)N(Cc1cccs1)C(C(=O)NC1CCCC1)c1ccncc1)c1ccco1` (configuration not stated): the compound was classed as inactive.

Turning to `COc1ccc(S(=O)(=O)NCC(=O)NCc2cc(=O)n(C)c(=O)n2C)cc1C`, the “lipid storage change, negative = inhibition” value is -0.472% (inactive) and the cell number change worked out at 10.1%.

`Cc1cc(C)nc(NC(C)(C)C(=O)O)n1`: the “lipid storage change, negative = inhibition” value is -23.2% (inactive) and the cell number change was 0.119%.

Turning to `CCOC(=O)COc1ccccc1C1Nc2ccccc2C(=O)N1c1cccc(Cl)c1` (configuration not stated), the “lipid storage change, negative = inhibition” value is -10% (inactive) and the cell number change was 2.87%.

In the case of `O=C1CC(NS(=O)(=O)c2cc(F)ccc2F)CN1c1ccc2c(c1)OCCO2` (configuration not stated), the outcome was inactive.

With `CN1C(=O)c2cccc(NC(=O)CCc3ccccc3)c2C1=O`, the “lipid storage change, negative = inhibition” value is -11.3% (inactive) and the cell number change is -9.83%.

For `CCCCC[C@H]1CN(C2CCCCC2)C(=O)[C@@H]1CC(=O)NCc1ccccc1`, the Potency was 16.4 µM (active) and the cell number change was -8.08%.

Turning to `Cc1ccccc1NS(=O)(=O)c1cc2c3c(c1)C(C)C(=O)N3CCC2` (configuration not stated), the compound was classed as inactive.

`O=C(c1ccccc1)N1CCN(c2ncnc3c2cnn3-c2ccccc2)CC1`: the “lipid storage change, negative = inhibition” value was -12.6% (inactive) and the cell number change is -7.55%.

On to `COc1ccc(NC(=O)c2cccc(N3C(=O)C4C5C=CC(C6CC56)C4C3=O)c2)cc1` (configuration not stated), for which the compound was classed as inactive and the cell number change worked out at 8.84%.

Consider `CCCCCCCCNC(=O)c1cccnc1SCC(=O)Nc1ccc(OC)cc1OC`, for which the Potency was 20.6 µM (active) and the cell number change was -25.3%.

Regarding `O=[N+]([O-])c1ccc(-c2ccc(/C=N/Nc3nc(N4CCCCC4)nc(N4CCCCC4)n3)o2)cc1`, the Potency is 5.17 µM (active) and the cell number change was 17%.

With `CCC(C(=O)NCc1ccco1)N(C(=O)CNS(=O)(=O)c1ccc(C)cc1)c1ccccc1F` (configuration not stated), the Potency is 1.16 µM (active) and the cell number change was 11.8%.

For `CCOc1ncccc1-c1nc(-c2cccs2)no1`, the “lipid storage change, negative = inhibition” value is 21.8% (inactive) and the cell number change is -0.414%.

Turning to `CC(NC(=O)NC(N)=O)(C(F)(F)F)C(F)(F)F`, the “lipid storage change, negative = inhibition” value was -6.44% (inactive) and the cell number change is 2.2%.

With `Cc1ccc(CSCCNS(=O)(=O)c2ccc([N+](=O)[O-])cc2)cc1`, the “lipid storage change, negative = inhibition” value is 15.8% (inactive).

Turning to `COC(=O)c1ccc(N2C(=O)c3cc(N4CCOCC4)c([N+](=O)[O-])cc3C2=O)cc1`, the “lipid storage change, negative = inhibition” value is 1.86% (inactive) and the cell number change is 0.29%.

Consider `COc1cc(OC)cc(C(=O)NCC(=O)OCC(=O)NC(C)(C)C)c1`, for which the “lipid storage change, negative = inhibition” value was -3.37% (inactive) and the cell number change worked out at 16.7%.

Take `CCc1noc(C)c1C(=O)Nc1ccc(F)c(F)c1F`: the compound was classed as inactive and the cell number change was -3.41%.

Take `O=C1CC(c2ccccc2)CC(=NCCO)/C1=C(\O)CCCN1C(=O)c2ccccc2C1=O` (configuration not stated): the “lipid storage change, negative = inhibition” value was -0.796% (inactive) and the cell number change is -9.46%.

As to `CCOC(=O)C(NC(C)=O)(Nc1ccc(F)cc1)C(F)(F)F` (configuration not stated), the “lipid storage change, negative = inhibition” value was -1.37% (inactive) and the cell number change turned out to be -0.408%.

Regarding `COCCn1nnnc1SCC(=O)c1ccccc1`, the Potency was 20.6 µM (active) and the cell number change is 2.95%.

In the case of `O=C(Cc1ccc([N+](=O)[O-])cc1)N1CCN(c2ccc([N+](=O)[O-])cc2)CC1`, the “lipid storage change, negative = inhibition” value was -12.1% (inactive) and the cell number change turned out to be 2.07%.

As to `Cc1cc(NC(=O)c2ccc(S(=O)(=O)N3CCOCC3)cc2)nc2c1c(=O)oc1ccccc12`, the compound was called inactive and the cell number change is -0.276%.

In the case of `Fc1ccccc1CNc1ccc(Cl)cc1`, the “lipid storage change, negative = inhibition” value is 12.9% (inactive) and the cell number change amounted to -4.41%.

In the case of `COc1ccc(NCc2nnc(SCC(=O)Nc3ccc(OC)cc3OC)o2)cc1`, the “lipid storage change, negative = inhibition” value is 8.16% (inactive) and the cell number change turned out to be 8.92%.

With `COc1ccccc1C(=O)NCCC(=O)NCC1COc2ccccc2O1` (configuration not stated), the Potency is 20.6 µM (active) and the cell number change amounted to -11.7%.

Turning to `CCOc1cc(/C=N/NC(=O)c2cccnc2)ccc1OC(=O)c1ccco1`, the “lipid storage change, negative = inhibition” value was -11.5% (inactive) and the cell number change is -16.1%.

Regarding `O=C(Nc1cccc(O)c1)c1ccccc1`, the result was inactive.

On to `O=C(c1ccc([N+](=O)[O-])cc1)N1CCN(Cc2ccccc2)CC1`, for which the “lipid storage change, negative = inhibition” value is 4.25% (inactive) and the cell number change turned out to be 11.4%.

For `CCc1ccc(NC2=CC(=O)CC(C)(C)C2)cc1`, the Potency was 16.4 µM (active) and the cell number change is -10.8%.

On to `O=C(N/N=C/c1ccccn1)c1cc(-c2ccncc2)nc2ccccc12`, for which the “lipid storage change, negative = inhibition” value is 24.3% (inactive) and the cell number change is 0.674%.

As to `Cc1cc(C)cc(NC(=O)N2CCC(NC(=O)c3ccccc3C)CC2)c1`, the “lipid storage change, negative = inhibition” value is 0.091% (inactive) and the cell number change was found to be 4.64%.

For `CC(=O)Cn1c(C(F)(F)F)nc2ccccc21`, the “lipid storage change, negative = inhibition” value was -2.72% (inactive) and the cell number change was -7.24%.

As for `Cc1cc(C)cc(NC(=O)N2CCCC2C(=O)NCc2ccco2)c1` (configuration not stated), the “lipid storage change, negative = inhibition” value was 17.2% (inactive) and the cell number change was 4.2%.

Regarding `CCC(CC)C(=O)Nc1nnc(S(=O)(=O)N2CCCc3ccccc32)s1`, the “lipid storage change, negative = inhibition” value is 20.3% (inactive) and the cell number change is -8.08%.

`O=C(NC1CCS(=O)(=O)C1)c1cccc(Br)c1` (configuration not stated): the “lipid storage change, negative = inhibition” value is -8.87% (inactive) and the cell number change was -19.9%.

As for `O=C(NCC1CCCCC1)c1ccccc1[N+](=O)[O-]`, the “lipid storage change, negative = inhibition” value was -19.7% (inactive) and the cell number change was found to be 5.77%.

With `O=C1c2ccccc2CN1Cc1ccccc1`, the “lipid storage change, negative = inhibition” value is 13.6% (inactive) and the cell number change is 10.2%.

Take `CCC1(C(=O)OC)NC(c2ccco2)C2C(=O)N(c3ccc(C)cc3)C(=O)C21` (configuration not stated): the Potency is 29.1 µM (active) and the cell number change came out at -0.0174%.

In the case of `C=CCNC(=O)NC(=O)COC(=O)/C(C#N)=C/c1cc(C)n(CC(C)C)c1C`, the “lipid storage change, negative = inhibition” value was -18% (inactive) and the cell number change was 19.6%.

Source of the values: PubChem BioAssay AID2685 (National Center for Advancing Translational Sciences (NCATS), 2010).
